The values below come from PubChem BioAssay AID720629 (Broad Institute, 2013).

The nature of this test: caspase-3/7 apoptosis induction in SNB-75, late-stage follow-up, mechanism study for HRAS target identification, cell-based, caspase 3/7 luminescence, several timepoints, dry powder (AID 720629). As to conditions: max activity: measured here: caspase 3/7, timepoint 1, at 0.0003 µM, stronger effect = higher value unless noted.

Inconclusive results are not listed. Active and inactive are the calls of the source. How the calls were made is not given here.

As to `C#CCCCC(=O)NCCOCCOCCOc1ccc(N(C(=O)CCl)C(C(=O)NCCc2ccccc2)c2cccs2)cc1Cl` (centres undefined), the max activity is -28.3% and the result was inactive.

For the compound `CCC(=O)N(c1ccc(OC)c(Cl)c1)C(C(=O)NCCc1ccccc1)c1cccs1` (centres undefined), the max activity is -24.1% [measured here: caspase 3/7, timepoint 1, at 0.0001 µM, stronger effect = higher value] and the call was inactive.
